# Assay results reported in PubChem BioAssay AID651789 (National Center for Advancing Translational Sciences (NCATS), 2012).
# Records with an inconclusive call do not appear. Unmarked numbers belong to inactive results. Activity calls are given as the source filed them. Calls follow the shape of the dose curve; as a rule, active = well fitted inhibition curve with a large enough effect; inconclusive = small, poorly fitted or top-dose-only effect; inactive = no such curve, though single readings can be large or run the other way.
# Experiment: Acumen qHTS Assay for Inhibitors of the mTORC1 Signaling Pathway in WT MEF Cells: Hit Validation; also: nearly all actives have a fitted effect of over 60% in size;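 as to activity change, negative = inhibition: phospho-rpS6 Ser235/236 immunofluorescence normalised to propidium iodide cell stain; percent of cells above a cutoff set by 7.5 nM rapamycin treated wells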
# Conditions: Acumen imaging; series mostly up to 37.3 µM; activity change, negative = inhibition: at the top concentration
# Procedure, shortened: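 Read-out is immunofluorescent phospho-rpS6 (Ser235/236) normalised to PI-stained cell number, reported as % active cells using a 7.5 nM rapamycin threshold. Cells: WT or Tsc2-/-, p53-/- MEFs, compound-exposed 24 h at 37C; PI count also tracks viability.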
# Potency is read from the fitted curve at half-maximal effect.
Compound,"activity change, negative = inhibition",Potency
COc1ccc(C)cc1NC(=O)C(Cc1ccccc1)NS(=O)(=O)c1ccc(Br)s1 (centres undefined),6.44%,
CCS(=O)(=O)c1ncc(Cl)c(C(=O)NCc2ccccc2)n1,,3.29 µM (active)
CCOC(=O)c1ccc(N2C(=O)c3n[nH]c(-c4ccco4)c3C2c2ccc(OCC)cc2)cc1 (centres undefined),2.03%,
Cn1nnnc1SCCCNCc1cccc(OCc2ccc(Cl)cc2)c1,88%,
CC(CNC(=O)c1ccc(Nc2nc3ccccc3n3nnnc23)cc1)c1ccccc1 (centres undefined),65.1%,
CCc1ccc(NC(=O)Cn2c(=O)n(-c3ccc(OC)cc3)c(=O)c3ccc(C(=O)NCc4ccc(C)cc4)cc32)cc1,,10.4 µM (active)
CCc1nn(CC(=O)NCc2ccccc2)c(=O)c2cccn12,10.7%,
CCCCNC(=O)CSc1nc2nc(C)c(Cc3ccccc3C)c(C)n2n1,17.8%,
Brc1ccc(Nc2c3c(nc4nncn24)CCC3)cc1,3.82%,
Cc1noc(/C=C/N(C)C)c1S(=O)(=O)N1CCCC(C(=O)Nc2ccc(F)cc2F)C1 (centres undefined),,1.85 µM (active)
Cc1c(C(=O)Nc2ccc(F)cc2F)nnn1-c1ccccc1Br,7.63%,
COc1ccc(NC(=O)c2ccco2)cc1NC(=O)COc1ccccc1Cl,-18.1%,
CN(C)c1ccc(Nc2nc3ccccc3n3nnnc23)cc1,46.5%,
COc1cc(Br)ccc1C1C(C(=O)Nc2ccc(C)cc2C)=C(C)Nc2nnnn21 (centres undefined),-23.5%,
Cc1ccc(S(=O)(=O)c2nnn3c2nc(NCc2cccs2)c2sccc23)cc1,1.95%,
CCOc1ccc(NC(=O)N(Cc2c[nH]c3ccccc23)C2CCCCCC2)cc1,-4.58%,
CCS(=O)(=O)c1ccccc1C(=O)N(Cc1cccnc1)c1nc2cc(C)c(C)cc2s1,-4.58%,
O=C(NCC1CCN(Cc2cccc(Cl)c2)CC1)Nc1ccc(F)c(Cl)c1,30.7%,
COc1ccc(S(=O)(=O)N(Cc2nc(-c3cccc(C)c3)no2)C2CCCCC2)cc1,7.2%,
O=S(=O)(c1ccccc1)n1nc(-c2ccc(Cl)cc2)nc1NCc1ccccc1,-20.8%,
CCc1ccc(NC(=O)C2CCCN(S(=O)(=O)c3cccc4cccnc34)C2)cc1 (centres undefined),-27%,
Cc1cccc(Nc2ncc(NC(=O)c3cccc(F)c3)c(Nc3cccc(C)c3)n2)c1,,5.85 µM (active)
CCCCS(=O)(=O)c1oc(-c2cccs2)nc1S(=O)(=O)c1ccccc1,,1.31 µM (active)
Cc1ccc(CN(Cc2ccco2)C(=O)c2cccc(C)c2)cc1,8.98%,
